Results from PubChem BioAssay (EPA / NIEHS).
Activity calls are given as the source filed them. The calls were made as follows: active = hit-call score of the fitted dose curve at least 0.9, where 1 is the maximum; inactive = score below 0.9.

How the values were obtained:
Details in all cases: mRNA level, 48 h; actives raise or lower the signal
[1] = read-out: Broad substrate specificity ATP-binding cassette transporter ABCG2 (Homo sapiens) (UniProt Q9UNQ0); test: LTEA_HepaRG_ABCG2: Life Technologies and Expression Analysis (LTEA) Assay for ABC Transporter (ABCG2) using HepaRG (AID 2283465)
Outline: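 Read-out is ABCG2 mRNA induction or loss quantified by qRT-PCR after 48 h chemical treatment of human HepaRG cells, normalized to three housekeeping genes. Concentrations reached 100 uM top in half-log steps; fitting was bidirectional against 0.5% DMSO.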

[2] = read-out: ATP-citrate lyase (ACLY), ACLY (gene 47); test: LTEA_HepaRG_ACLY: Life Technologies and Expression Analysis (LTEA) Assay for ATP-citrate lyase (ACLY) using HepaRG (AID 2283466)
Outline: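 HepaRG, 48 h exposure, 8-pt half-log dilutions (top 100 uM), 0.5% DMSO. Readout: ACLY mRNA, TaqMan qRT-PCR, housekeeping-normalized (ACTB/GAPDH/POLR2A). Bidirectional curve fit vs DMSO.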

[3] = read-out: Peroxisomal acyl-coenzyme A oxidase 1 (ACOX1) gene, ACOX1 (gene 51); test: LTEA_HepaRG_ACOX1: Life Technologies and Expression Analysis (LTEA) Assay for Peroxisomal acyl-coenzyme A oxidase 1 (ACOX1) gene using HepaRG (AID 2283467)
Outline: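 Measured by qRT-PCR against three housekeeping genes: ACOX1 transcript change in human HepaRG cells after 48 h dosing. Concentrations ran up to 100 uM in half-log steps. Curves were fitted bidirectionally relative to 0.5% DMSO.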

[4] = read-out: Alkaline Phosphatase, Placental (ALPP) gene, ALPP (gene 250); test: LTEA_HepaRG_ALPP: Life Technologies and Expression Analysis (LTEA) Assay for Alkaline Phosphatase, Placental (ALPP) gene using HepaRG (AID 2283468)
Outline: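 HepaRG cells plated 48 h, then exposed in duplicate for 48 h in serum-free induction medium to 8-point half-log series from 100 uM in 0.5% DMSO. ALPP mRNA by TaqMan qRT-PCR, normalized to ACTB/GAPDH/POLR2A; bidirectional fit versus DMSO.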

[5] = read-out: Bcl-2 (BAD) gene, BAD (gene 572); test: LTEA_HepaRG_BAD: Life Technologies and Expression Analysis (LTEA) Assay for Bcl-2 (BAD) gene using HepaRG (AID 2283469)
Outline: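 BAD transcript change, measured by qRT-PCR against three housekeeping genes and fitted in both directions relative to 0.5% DMSO, after 48 h chemical treatment of human HepaRG liver cells at concentrations up to 100 uM.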

[6] = read-out: Bcl-2 (BAX) gene, BAX (gene 581); test: LTEA_HepaRG_BAX: Life Technologies and Expression Analysis (LTEA) Assay for Bcl-2 (BAX) gene using HepaRG (AID 2283470)
Outline: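 Differentiated human HepaRG cells, plated 48 h then switched to serum-free induction medium, were exposed 48 h to 8 half-log concentrations up to 100 uM in 0.5% DMSO; BAX mRNA measured by qRT-PCR, normalized to ACTB, GAPDH, POLR2A.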

[7] = read-out: adenosine kinase (ADK) gene, ADK (gene 132); test: LTEA_HepaRG_ADK: Life Technologies and Expression Analysis (LTEA) Assay for adenosine kinase (ADK) gene using HepaRG (AID 2283471)
Outline: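 ADK expression quantified by qRT-PCR, normalised to three housekeeping genes, after 48 h exposure of HepaRG cells to eight concentrations (top 100 uM, half-log steps, duplicate, 0.5% DMSO). Up- or down-regulation fitted relative to vehicle.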

[8] = read-out: Alpha-fetoprotein (AFP) gene, AFP (gene 174); test: LTEA_HepaRG_AFP: Life Technologies and Expression Analysis (LTEA) Assay for Alpha-fetoprotein (AFP) gene using HepaRG (AID 2283472)
Outline: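 Human HepaRG cells plated 48 h, then switched to serum-free induction medium and exposed in duplicate for 48 h to 8-point half-log series from 100 uM in 0.5% DMSO. AFP mRNA by qRT-PCR, normalized to ACTB, GAPDH, POLR2A; bidirectional fit versus DMSO.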

[9] = read-out: BCL2L11 (gene 10018); test: LTEA_HepaRG_BCL2L11: Life Technologies and Expression Analysis (LTEA) Assay for Bcl-2 (BCL2L11) gene using HepaRG (AID 2283473)
Outline: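 Differentiated human HepaRG cells were exposed 48 h in serum-free induction medium to eight half-log concentrations up to 100 uM in 0.5% DMSO, in duplicate. BCL2L11 mRNA was quantified by TaqMan qRT-PCR, normalized to ACTB, GAPDH and POLR2A; induction or repression fitted versus DMSO.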

[10] = read-out: Apolipoprotein A-V (APOA5) gene, APOA5 (gene 116519); test: LTEA_HepaRG_APOA5: Life Technologies and Expression Analysis (LTEA) Assay for Apolipoprotein A-V (APOA5) gene using HepaRG (AID 2283474)
Outline: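 Differentiated HepaRG cells in serum-free induction medium, exposed 48 h in duplicate to eight half-log concentrations topping at 100 uM (0.5% DMSO). APOA5 mRNA by Fluidigm TaqMan qRT-PCR, normalized to ACTB, GAPDH and POLR2A; bidirectional fit versus DMSO.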

[11] = read-out: Apoptosis regulator Bcl-2 (Homo sapiens) (UniProt P10415); test: LTEA_HepaRG_BCL2: Life Technologies and Expression Analysis (LTEA) Assay for Bcl-2 gene using HepaRG (AID 2283475)
Outline: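 Differentiated HepaRG cells in serum-free induction medium were exposed for 48 h to eight half-log concentrations up to 100 uM in 0.5% DMSO, in duplicate. BCL2 mRNA was quantified by TaqMan qRT-PCR normalised to ACTB, GAPDH and POLR2A, with bidirectional fitting versus DMSO.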

[12] = read-out: Bcl-2 (BID) gene, BID (gene 637); test: LTEA_HepaRG_BID: Life Technologies and Expression Analysis (LTEA) Assay for Bcl-2 (BID) gene using HepaRG (AID 2283476)
Outline: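 Differentiated HepaRG cells in serum-free induction medium were exposed in duplicate for 48 h to eight half-log concentrations up to 100 uM in 0.5% DMSO. BID mRNA was quantified by qRT-PCR, normalized to ACTB, GAPDH and POLR2A.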

[13] = read-out: Caspase-3 (Homo sapiens) (UniProt P42574); test: LTEA_HepaRG_CASP3: Life Technologies and Expression Analysis (LTEA) Assay for cysteine-aspartic acid protease (CASP3) using HepaRG (AID 2283477)
Outline: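 Differentiated HepaRG cells, plated 48 h, were treated in duplicate in serum-free induction medium for 48 h with eight half-log concentrations up to 100 uM in 0.5% DMSO. CASP3 mRNA measured by qRT-PCR, normalized to ACTB, GAPDH, POLR2A.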

[14] = read-out: cysteine-aspartic acid protease (CASP8), CASP8 (gene 841); test: LTEA_HepaRG_CASP8: Life Technologies and Expression Analysis (LTEA) Assay for cysteine-aspartic acid protease (CASP8) using HepaRG (AID 2283480)
Outline: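 HepaRG, 48 h exposure, duplicate wells; 8 conc, half-log from 100 uM, 0.5% DMSO. Serum-free induction medium. CASP8 mRNA by TaqMan qRT-PCR, norm. ACTB/GAPDH/POLR2A; gain/loss fitted vs DMSO.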

[15] = read-out: Cytochrome P450 (CYP24A1), CYP24A1 (gene 1591); test: LTEA_HepaRG_CYP24A1: Life Technologies and Expression Analysis (LTEA) Assay for Cytochrome P450 (CYP24A1) using HepaRG (AID 2283478)
Outline: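 HepaRG cells plated 48 h, then exposed in duplicate in serum-free induction medium for 48 h to 8-point half-log series from 100 uM in 0.5% DMSO. CYP24A1 mRNA by Fluidigm qRT-PCR, normalized to ACTB, GAPDH, POLR2A; bidirectional fit versus DMSO.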

[16] = read-out: Cytochrome P450 (CYP1A2), CYP1A2 (gene 1544); test: LTEA_HepaRG_CYP1A2: Life Technologies and Expression Analysis (LTEA) Assay for Cytochrome P450 (CYP1A2) using HepaRG (AID 2283479)
Outline: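 Differentiated human HepaRG cells in serum-free induction medium exposed 48 hours in duplicate to 8 half-log concentrations from 100 uM, 0.5% DMSO. CYP1A2 mRNA quantified by qRT-PCR, normalized to ACTB, GAPDH and POLR2A; bidirectional fitting versus DMSO.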

[17] = read-out: Cytochrome P450 (CYP2B6), CYP2B6 (gene 1555); test: LTEA_HepaRG_CYP2B6: Life Technologies and Expression Analysis (LTEA) Assay for Cytochrome P450 (CYP2B6) using HepaRG (AID 2283481)
Outline: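 Differentiated human HepaRG cells in serum-free induction medium, dosed in duplicate for 48 h over 8 half-log concentrations topping at 100 uM (0.5% DMSO). CYP2B6 mRNA measured by TaqMan qRT-PCR, normalized to ACTB, GAPDH, POLR2A; bidirectional fit versus DMSO.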

[18] = read-out: Cytochrome P450 2C19 (Homo sapiens) (UniProt P33261); test: LTEA_HepaRG_CYP2C19: Life Technologies and Expression Analysis (LTEA) Assay for CYP2C19 using HepaRG (AID 2283482)
Outline: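 Differentiated HepaRG cells in serum-free induction medium exposed 48 h in duplicate, 8 concentrations from 100 uM by half-log steps in 0.5% DMSO. CYP2C19 mRNA measured by TaqMan qRT-PCR, normalized to ACTB, GAPDH, POLR2A. Bidirectional fit versus DMSO.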

[19] = read-out: CYP2C8 (gene 1558); test: LTEA_HepaRG_CYP2C8: Life Technologies and Expression Analysis (LTEA) Assay for CYP2C8 using HepaRG (AID 2283483)
Outline: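 CYP2C8 mRNA induction or loss, by qRT-PCR normalized to ACTB/GAPDH/POLR2A, is read in HepaRG cells after 48 h treatment. Concentrations run from 100 uM down in half-log dilutions, with 0.5% DMSO as vehicle and baseline.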

[20] = read-out: CYP2C9 (gene 1559); test: LTEA_HepaRG_CYP2C9: Life Technologies and Expression Analysis (LTEA) Assay for CYP2C9 using HepaRG (AID 2283484)
Outline: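 Cells plated 48 h, switched to serum-free induction medium, then treated in duplicate for 48 h at eight concentrations (max 100 uM, 0.5% DMSO). RNA then analysed by qRT-PCR for CYP2C9; curves fitted in both directions relative to DMSO.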

Measured: AC50

Chain of Caspase-3 (Homo sapiens) (P42574 whole entry, looked up): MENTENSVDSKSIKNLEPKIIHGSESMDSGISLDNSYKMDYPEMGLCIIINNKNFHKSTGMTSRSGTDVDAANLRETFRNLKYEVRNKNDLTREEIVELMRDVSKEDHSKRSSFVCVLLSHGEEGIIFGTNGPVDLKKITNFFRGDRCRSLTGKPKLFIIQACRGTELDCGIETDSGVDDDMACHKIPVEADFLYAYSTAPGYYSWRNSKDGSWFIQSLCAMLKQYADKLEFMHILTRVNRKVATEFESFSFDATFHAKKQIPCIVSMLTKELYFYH
Chain of Apoptosis regulator Bcl-2 (Homo sapiens) (P10415 whole entry, looked up): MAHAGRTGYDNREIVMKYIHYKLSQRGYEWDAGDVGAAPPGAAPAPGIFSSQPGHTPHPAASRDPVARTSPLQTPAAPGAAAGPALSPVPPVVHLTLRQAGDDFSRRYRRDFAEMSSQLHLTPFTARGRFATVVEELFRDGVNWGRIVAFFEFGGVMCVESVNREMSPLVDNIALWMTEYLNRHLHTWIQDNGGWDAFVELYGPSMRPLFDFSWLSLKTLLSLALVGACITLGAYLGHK
Chain of Cytochrome P450 2C19 (Homo sapiens) (P33261 whole entry, looked up): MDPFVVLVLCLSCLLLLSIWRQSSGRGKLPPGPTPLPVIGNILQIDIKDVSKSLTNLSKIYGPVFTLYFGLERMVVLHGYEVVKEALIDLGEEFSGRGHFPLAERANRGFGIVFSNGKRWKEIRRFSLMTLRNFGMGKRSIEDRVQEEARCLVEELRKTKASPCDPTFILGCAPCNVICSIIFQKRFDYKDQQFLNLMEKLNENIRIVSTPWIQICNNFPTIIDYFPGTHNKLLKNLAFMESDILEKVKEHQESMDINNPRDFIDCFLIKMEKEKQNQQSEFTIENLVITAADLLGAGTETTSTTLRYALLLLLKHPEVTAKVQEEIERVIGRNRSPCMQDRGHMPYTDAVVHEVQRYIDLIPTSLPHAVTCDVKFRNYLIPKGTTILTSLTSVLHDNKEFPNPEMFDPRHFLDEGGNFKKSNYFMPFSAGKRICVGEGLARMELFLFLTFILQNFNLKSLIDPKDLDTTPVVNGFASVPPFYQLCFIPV
Chain of Broad substrate specificity ATP-binding cassette transporter ABCG2 (Homo sapiens) (Q9UNQ0 whole entry, looked up): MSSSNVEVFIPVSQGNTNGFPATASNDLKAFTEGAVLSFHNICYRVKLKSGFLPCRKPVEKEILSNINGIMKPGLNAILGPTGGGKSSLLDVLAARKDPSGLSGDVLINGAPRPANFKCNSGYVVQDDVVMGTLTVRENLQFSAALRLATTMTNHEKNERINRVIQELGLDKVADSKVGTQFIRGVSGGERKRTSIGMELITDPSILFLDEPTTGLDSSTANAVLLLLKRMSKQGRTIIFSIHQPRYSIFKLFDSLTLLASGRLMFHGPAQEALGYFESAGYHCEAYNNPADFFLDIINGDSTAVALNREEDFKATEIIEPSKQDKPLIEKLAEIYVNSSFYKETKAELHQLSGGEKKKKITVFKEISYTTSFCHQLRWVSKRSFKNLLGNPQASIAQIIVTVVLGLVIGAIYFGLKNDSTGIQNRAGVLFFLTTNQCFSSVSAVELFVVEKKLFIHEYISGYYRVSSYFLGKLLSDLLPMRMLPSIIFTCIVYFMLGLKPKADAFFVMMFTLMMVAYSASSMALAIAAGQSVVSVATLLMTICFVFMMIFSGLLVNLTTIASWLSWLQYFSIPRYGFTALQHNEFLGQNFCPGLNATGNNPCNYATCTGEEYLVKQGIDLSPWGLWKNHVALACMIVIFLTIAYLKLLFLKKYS

O=C(O)[C@H](O)[C@@H](O)C(=O)O
not listed: [15] | [16] | [17] | [18] | [19] | [20]
inactive: all other assays above

CC(C)CCCCCCOC(=O)C1CCCCC1C(=O)OCCCCCCC(C)C (centres undefined)
active: [4] 3.16 nM | [7] 3.16 nM | [10] 3.16 nM | [12] 3.16 nM | [13] 3.16 nM | [16] 50000 nM | [14] 3.16 nM
inactive: all other assays above

OC[C@H]1O[C@@H]2O[C@H]3[C@H](O)[C@@H](O)[C@@H](O[C@H]4[C@H](O)[C@@H](O)[C@@H](O[C@H]5[C@H](O)[C@@H](O)[C@@H](O[C@H]6[C@H](O)[C@@H](O)[C@@H](O[C@H]7[C@H](O)[C@@H](O)[C@@H](O[C@H]1[C@H](O)[C@H]2O)O[C@@H]7CO)O[C@@H]6CO)O[C@@H]5CO)O[C@@H]4CO)O[C@@H]3CO
inactive: all assays above

NC(N)=O
inactive: all assays above
